Screens as filed in PubChem BioAssay.
14-3-3 Bad inh: disrupts binding of bovine 14-3-3 zeta to phospho-Bad peptide; P63103; inhibition, % at 21.7 µM; TR-FRET 14-3-3zeta/Dy647-pBad peptide displacement, 1 h; 220,000 tested, 0.71% active;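 active means inhibition above about 70%, limit read from the data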
p47phox inh: blocks human p47phox regulatory protein of NADPH oxidases | inhibition, % at 24.7 µM | p47phox/p22phox peptide binding, fluorescence polarization, 2 h | 220,000 tested, 0.53% active | P14598;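 active means inhibition above about 30%, limit read from the data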
Target sequence (P14598 whole entry, looked up): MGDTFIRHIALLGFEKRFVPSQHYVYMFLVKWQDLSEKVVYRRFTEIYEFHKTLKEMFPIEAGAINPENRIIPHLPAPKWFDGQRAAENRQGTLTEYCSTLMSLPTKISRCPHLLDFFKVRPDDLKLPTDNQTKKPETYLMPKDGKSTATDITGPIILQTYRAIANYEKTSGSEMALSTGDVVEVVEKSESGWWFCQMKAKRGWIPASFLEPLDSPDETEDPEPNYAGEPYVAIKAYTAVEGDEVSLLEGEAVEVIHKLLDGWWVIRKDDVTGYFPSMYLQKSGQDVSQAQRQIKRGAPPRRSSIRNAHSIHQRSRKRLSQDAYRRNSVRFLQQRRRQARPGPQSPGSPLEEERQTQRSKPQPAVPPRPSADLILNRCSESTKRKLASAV
Mcl1-Noxa inh: disrupts binding of human Mcl-1 to Noxa peptide. Q07820. TR-FRET Mcl-1/Noxa peptide binding, 2 h. inhibition, % at 21.7 µM. 220,000 tested, 1.5% active. AID 1022;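 active means compounds that cut the protein-peptide binding signal by more than 50% relative to plate controls in a single-dose test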;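 further: His-tagged Mcl-1 with rhodamine Noxa BH3 peptide and terbium anti-His antibody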
Target sequence (Q07820 whole entry, looked up): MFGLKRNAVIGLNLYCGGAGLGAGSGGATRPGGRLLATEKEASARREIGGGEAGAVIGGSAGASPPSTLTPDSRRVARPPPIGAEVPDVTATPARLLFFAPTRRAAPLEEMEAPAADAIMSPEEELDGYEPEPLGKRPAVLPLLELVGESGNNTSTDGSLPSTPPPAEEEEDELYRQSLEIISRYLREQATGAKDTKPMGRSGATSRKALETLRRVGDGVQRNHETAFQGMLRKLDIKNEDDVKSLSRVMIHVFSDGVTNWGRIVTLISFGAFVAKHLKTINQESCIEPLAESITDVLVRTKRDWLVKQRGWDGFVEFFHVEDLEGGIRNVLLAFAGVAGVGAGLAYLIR
Mcl1 Bid PPI: disrupts binding of human Mcl-1 to Bid peptide | TR-FRET Mcl-1/Bid-Dy647 peptide binding, 1536-well | inhibition, % at 21.7 µM | 220,000 tested, 0.97% active | AID 1021;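 active means compounds that cut the binding signal by more than half at the single screening dose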;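 further: His-tagged Mcl-1 with europium anti-His antibody binding Bid BH3 peptide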
Mcl-1 Bim block: human Bim-Mcl-1 interaction inhibition; Q07820; Bead-based flow cytometry, Bim peptide-Mcl-1 binding; inhibition, % at 10 µM; 190,000 tested, 0.1% active; AID 1009; in the data active means inhibition above about 40%
A number is an active result. An excerpt weighted towards active compounds, which were near 3.2% of everything screened.

Results for Clc1ccc2c(NNc3ccccc3Cl)ccnc2c1 ?
14-3-3 Bad inh: inactive; p47phox inh: inactive; Mcl1-Noxa inh: inactive; Mcl1 Bid PPI: inactive; Mcl-1 Bim block: inactive

How did CC(C)NC(=O)c1cc2cc([N+](=O)[O-])ccc2s1 do in these assays?
14-3-3 Bad inh: inactive; p47phox inh: inactive; Mcl1-Noxa inh: inactive; Mcl1 Bid PPI: inactive; Mcl-1 Bim block: inactive

What do the screens show for `COc1ccc(Nc2ncc(C(=O)N3CCN(c4ccc(F)cc4)CC3)c3ccccc23)cc1`?
14-3-3 Bad inh: inactive; p47phox inh: inactive; Mcl1-Noxa inh: inactive; Mcl1 Bid PPI: 99; Mcl-1 Bim block: inactive

How did CC1CC(C)CN(C(=O)Cn2cc(C=O)c3ccccc32)C1 (centres undefined) do in these assays?
14-3-3 Bad inh: 83; p47phox inh: inactive; Mcl1-Noxa inh: inactive; Mcl1 Bid PPI: inactive; Mcl-1 Bim block: inactive

What do the screens show for `c1csc(-c2nn3cnnc3c3ccccc23)c1`?
14-3-3 Bad inh: inactive; p47phox inh: inactive; Mcl1-Noxa inh: inactive; Mcl1 Bid PPI: inactive; Mcl-1 Bim block: inactive

Results for CCn1nnc(NC(=O)COc2ccc([N+](=O)[O-])cc2)n1 ?
14-3-3 Bad inh: inactive; p47phox inh: inactive; Mcl1-Noxa inh: inactive; Mcl1 Bid PPI: inactive

How did COc1ccc(C(C)=O)cc1COc1ccc(Cl)cc1Cl do in these assays?
14-3-3 Bad inh: inactive; p47phox inh: inactive; Mcl1-Noxa inh: inactive; Mcl1 Bid PPI: 92

What do the screens show for `O=C(O)C1Nc2c(O)cc(Cl)c([N+](=O)[O-])c2C2C=CCC12` (centres undefined)?
14-3-3 Bad inh: 97.0; p47phox inh: inactive; Mcl1-Noxa inh: 104.5; Mcl1 Bid PPI: 97.3; Mcl-1 Bim block: inactive

Results for CCCN1CNc2c(c(=O)[nH]c(=S)n2CCc2ccc(OC)c(OC)c2)C1 ?
14-3-3 Bad inh: inactive; p47phox inh: inactive; Mcl1-Noxa inh: inactive; Mcl1 Bid PPI: inactive; Mcl-1 Bim block: inactive

What do the screens show for `O=C(NCC1CCCO1)c1ccc(Cn2c(=S)[nH]c3ccccc3c2=O)cc1` (centres undefined)?
14-3-3 Bad inh: inactive; p47phox inh: inactive; Mcl1-Noxa inh: 81.4; Mcl1 Bid PPI: inactive; Mcl-1 Bim block: inactive

Results for O=C(C1=C[C@@H](c2ccc(C(F)(F)F)cc2)C[C@@H](OCc2ccc(CO)cc2)O1)N1CCN(Cc2ccccc2)CC1 ?
14-3-3 Bad inh: inactive; Mcl1-Noxa inh: 81; Mcl1 Bid PPI: inactive; Mcl-1 Bim block: inactive

Results for Cc1nn(Cc2ccccc2)c(C)c1NC(=O)CSc1nc(C2CC2)nc2c1cnn2-c1ccccc1 ?
14-3-3 Bad inh: inactive; p47phox inh: inactive; Mcl1-Noxa inh: inactive; Mcl1 Bid PPI: 63; Mcl-1 Bim block: inactive

How did CC(C)C(NC(=O)C(NC(=O)C1OC2OC(C)(C)OC2C2OC(C)(C)OC12)C(C)C)C(=O)O (centres undefined) do in these assays?
14-3-3 Bad inh: inactive; p47phox inh: inactive; Mcl1-Noxa inh: inactive; Mcl1 Bid PPI: inactive; Mcl-1 Bim block: inactive

How did Cc1ccc([N+](=O)[O-])cc1N/C=C1\CCCCC1=O do in these assays?
14-3-3 Bad inh: inactive; p47phox inh: inactive; Mcl1-Noxa inh: inactive; Mcl1 Bid PPI: inactive; Mcl-1 Bim block: inactive

What do the screens show for `COC(=O)Nc1ccc(NC(C)=O)cc1`?
14-3-3 Bad inh: inactive; p47phox inh: inactive; Mcl1-Noxa inh: inactive; Mcl1 Bid PPI: inactive; Mcl-1 Bim block: inactive

What do the screens show for `O=C(Nc1ccc(N2CCOCC2)cc1)c1ccc2nc(-c3ccco3)c(-c3ccco3)nc2c1`?
14-3-3 Bad inh: inactive; p47phox inh: inactive; Mcl1-Noxa inh: inactive; Mcl1 Bid PPI: inactive; Mcl-1 Bim block: inactive

Results for CC1CCCC(C)N1CCNC(=O)C1CCN(S(=O)(=O)N2CCCCC2)CC1 (centres undefined) ?
14-3-3 Bad inh: inactive; p47phox inh: inactive; Mcl1-Noxa inh: inactive; Mcl1 Bid PPI: 101.8; Mcl-1 Bim block: inactive

What do the screens show for `Cc1n[nH]c(=S)n(NC(=O)CC(=O)Nn2c(=S)[nH]nc(C)c2=O)c1=O`?
14-3-3 Bad inh: inactive; p47phox inh: inactive; Mcl1-Noxa inh: inactive; Mcl1 Bid PPI: inactive; Mcl-1 Bim block: inactive

What do the screens show for `Cc1ccc(NC(=O)ON=C2CCCC2)cc1`?
14-3-3 Bad inh: inactive; p47phox inh: inactive; Mcl1-Noxa inh: inactive; Mcl1 Bid PPI: inactive; Mcl-1 Bim block: inactive

What do the screens show for `COc1cc2c(cc1NC(=O)CSc1nccn1C)oc1ccccc12`?
14-3-3 Bad inh: inactive; p47phox inh: inactive; Mcl1-Noxa inh: 56.6; Mcl1 Bid PPI: inactive; Mcl-1 Bim block: inactive

How did COCc1cc(=O)[nH]c(Nc2nc3ccccc3o2)n1 do in these assays?
14-3-3 Bad inh: inactive; p47phox inh: inactive; Mcl1-Noxa inh: inactive; Mcl1 Bid PPI: inactive; Mcl-1 Bim block: inactive

Results for Cc1nc2cc(N3CCN(C)CC3)c(NC(=O)Cc3ccccc3)cc2c(=O)n1Cc1ccccc1 ?
14-3-3 Bad inh: inactive; p47phox inh: inactive; Mcl1-Noxa inh: inactive; Mcl1 Bid PPI: inactive; Mcl-1 Bim block: inactive

How did COc1cc(CN2CCN(c3cccc(C)c3C)CC2)cc(Br)c1O do in these assays?
14-3-3 Bad inh: inactive; p47phox inh: inactive; Mcl1-Noxa inh: inactive; Mcl1 Bid PPI: inactive; Mcl-1 Bim block: inactive

How did CCCCCCCCn1ccc(=N)cc1 do in these assays?
14-3-3 Bad inh: inactive; p47phox inh: inactive; Mcl1-Noxa inh: inactive; Mcl1 Bid PPI: inactive

What do the screens show for `Cc1nn(Cc2ccccc2)c(C)c1C(=O)NCCN1C(=O)S/C(=C\c2ccccc2)C1=O`?
14-3-3 Bad inh: inactive; p47phox inh: 30.2; Mcl1-Noxa inh: inactive; Mcl1 Bid PPI: inactive; Mcl-1 Bim block: inactive

How did CCc1nc(N2CCN(C(=O)c3ccco3)CC2)c2oc3ccccc3c2n1 do in these assays?
14-3-3 Bad inh: 77; p47phox inh: inactive; Mcl1-Noxa inh: inactive; Mcl1 Bid PPI: inactive; Mcl-1 Bim block: inactive

Results for O=C(Nc1nccs1)C1CC(=O)N(Cc2ccco2)C1 (centres undefined) ?
14-3-3 Bad inh: inactive; p47phox inh: inactive; Mcl1-Noxa inh: inactive; Mcl1 Bid PPI: 88.2; Mcl-1 Bim block: inactive

How did CS(=O)(=O)c1nc(-c2ccc(Br)cc2)n[nH]1 do in these assays?
14-3-3 Bad inh: inactive; p47phox inh: inactive; Mcl1-Noxa inh: inactive; Mcl1 Bid PPI: inactive; Mcl-1 Bim block: inactive

How did CC(C)(C)OC(=O)N1CCC(C(=O)N[C@@H](Cc2ccccc2)C(=O)O)(c2ccccc2)CC1 do in these assays?
14-3-3 Bad inh: inactive; p47phox inh: inactive; Mcl1-Noxa inh: inactive; Mcl1 Bid PPI: inactive; Mcl-1 Bim block: inactive

Results for Cc1ccc(S(=O)(=O)N(C)C)cc1NC(=O)COC(=O)c1sc2cc(Cl)ccc2c1Cl ?
14-3-3 Bad inh: inactive; p47phox inh: inactive; Mcl1-Noxa inh: inactive; Mcl1 Bid PPI: inactive

Results for Cc1nc(NC(=O)c2ccccc2)sc1-c1csc(Nc2ccc(C(=O)O)cc2)n1 ?
14-3-3 Bad inh: 75; p47phox inh: inactive; Mcl1-Noxa inh: 90; Mcl1 Bid PPI: 91

How did CCOC(=O)C1=C(c2ccccc2)NC(N)=NC1c1ccc(OCc2ccc(C(=O)OC)cc2)cc1 (centres undefined) do in these assays?
14-3-3 Bad inh: 90; p47phox inh: 84; Mcl1-Noxa inh: inactive; Mcl1 Bid PPI: inactive

Results for O=C(O)C(Cc1ccccc1)N1C(=O)/C(=C/C=C/c2ccco2)SC1=S (centres undefined) ?
14-3-3 Bad inh: 95.2; p47phox inh: inactive; Mcl1-Noxa inh: 101.7; Mcl1 Bid PPI: 98.1

What do the screens show for `CCn1c(-c2cccc(Br)c2)n[nH]c1=S`?
14-3-3 Bad inh: inactive; p47phox inh: inactive; Mcl1-Noxa inh: inactive; Mcl1 Bid PPI: 96.7; Mcl-1 Bim block: inactive
